# In ChEMBL document CHEMBL5724796, “Tm Shift (DSF) assay results for EUbOPEN Chemogenomics Library” (2024):
# Columns and labels:
# Conditions in all cases: Compound concentration 20.0 uM
# [1] = target: Tyrosine-protein kinase ABL1 (Homo sapiens) (UniProt P00519)
# [2] = target: Bromodomain-containing protein 4 (Homo sapiens) (UniProt O60885)
# [3] = target: Cyclin-dependent kinase 2 (Homo sapiens) (UniProt P24941)
# [4] = target: Casein kinase I isoform delta (Homo sapiens) (UniProt P48730)
# [5] = target: Glycogen synthase kinase-3 beta (Homo sapiens) (UniProt P49841)
# Glycogen synthase kinase-3 beta (Homo sapiens), sequence (P49841 whole entry, looked up): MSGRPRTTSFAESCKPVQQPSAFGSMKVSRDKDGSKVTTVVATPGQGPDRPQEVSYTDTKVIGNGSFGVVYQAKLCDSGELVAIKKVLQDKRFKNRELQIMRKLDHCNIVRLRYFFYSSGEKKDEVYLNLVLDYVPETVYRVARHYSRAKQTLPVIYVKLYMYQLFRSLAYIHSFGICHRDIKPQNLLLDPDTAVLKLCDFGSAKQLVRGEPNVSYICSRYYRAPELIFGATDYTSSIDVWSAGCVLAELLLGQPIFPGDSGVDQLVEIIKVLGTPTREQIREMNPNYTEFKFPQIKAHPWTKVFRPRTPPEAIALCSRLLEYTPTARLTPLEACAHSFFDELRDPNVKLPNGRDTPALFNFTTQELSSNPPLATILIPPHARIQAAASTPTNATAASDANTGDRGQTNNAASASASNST
# [6] = target: Mitogen-activated protein kinase 1 (Homo sapiens) (UniProt P28482)
# Mitogen-activated protein kinase 1 (Homo sapiens), sequence (P28482 whole entry): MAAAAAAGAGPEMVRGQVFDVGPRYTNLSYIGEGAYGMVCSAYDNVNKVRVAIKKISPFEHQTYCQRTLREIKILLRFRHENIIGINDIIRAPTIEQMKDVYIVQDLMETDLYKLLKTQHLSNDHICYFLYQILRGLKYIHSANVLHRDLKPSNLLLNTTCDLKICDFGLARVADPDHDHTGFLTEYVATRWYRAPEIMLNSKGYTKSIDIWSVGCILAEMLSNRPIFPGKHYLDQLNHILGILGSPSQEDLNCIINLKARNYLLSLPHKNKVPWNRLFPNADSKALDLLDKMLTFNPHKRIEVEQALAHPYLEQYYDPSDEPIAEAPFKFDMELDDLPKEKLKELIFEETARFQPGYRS
# [7] = target: T1, Aurora kinase A (Homo sapiens) (UniProt O14965)
# T1 sequence (whole entry): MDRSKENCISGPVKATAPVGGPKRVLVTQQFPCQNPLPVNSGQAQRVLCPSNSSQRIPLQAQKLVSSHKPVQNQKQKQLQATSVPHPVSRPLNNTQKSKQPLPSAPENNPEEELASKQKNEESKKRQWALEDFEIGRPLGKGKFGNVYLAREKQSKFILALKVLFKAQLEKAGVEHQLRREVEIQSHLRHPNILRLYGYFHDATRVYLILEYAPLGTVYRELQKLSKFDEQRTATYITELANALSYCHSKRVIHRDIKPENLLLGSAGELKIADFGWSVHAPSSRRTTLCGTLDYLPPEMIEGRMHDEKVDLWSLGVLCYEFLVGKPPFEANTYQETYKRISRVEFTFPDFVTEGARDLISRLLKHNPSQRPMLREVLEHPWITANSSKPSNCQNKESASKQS
# [8] = target: T2, Transcription intermediary factor 1-alpha (Homo sapiens) (UniProt O15164)
# T2 sequence (whole entry): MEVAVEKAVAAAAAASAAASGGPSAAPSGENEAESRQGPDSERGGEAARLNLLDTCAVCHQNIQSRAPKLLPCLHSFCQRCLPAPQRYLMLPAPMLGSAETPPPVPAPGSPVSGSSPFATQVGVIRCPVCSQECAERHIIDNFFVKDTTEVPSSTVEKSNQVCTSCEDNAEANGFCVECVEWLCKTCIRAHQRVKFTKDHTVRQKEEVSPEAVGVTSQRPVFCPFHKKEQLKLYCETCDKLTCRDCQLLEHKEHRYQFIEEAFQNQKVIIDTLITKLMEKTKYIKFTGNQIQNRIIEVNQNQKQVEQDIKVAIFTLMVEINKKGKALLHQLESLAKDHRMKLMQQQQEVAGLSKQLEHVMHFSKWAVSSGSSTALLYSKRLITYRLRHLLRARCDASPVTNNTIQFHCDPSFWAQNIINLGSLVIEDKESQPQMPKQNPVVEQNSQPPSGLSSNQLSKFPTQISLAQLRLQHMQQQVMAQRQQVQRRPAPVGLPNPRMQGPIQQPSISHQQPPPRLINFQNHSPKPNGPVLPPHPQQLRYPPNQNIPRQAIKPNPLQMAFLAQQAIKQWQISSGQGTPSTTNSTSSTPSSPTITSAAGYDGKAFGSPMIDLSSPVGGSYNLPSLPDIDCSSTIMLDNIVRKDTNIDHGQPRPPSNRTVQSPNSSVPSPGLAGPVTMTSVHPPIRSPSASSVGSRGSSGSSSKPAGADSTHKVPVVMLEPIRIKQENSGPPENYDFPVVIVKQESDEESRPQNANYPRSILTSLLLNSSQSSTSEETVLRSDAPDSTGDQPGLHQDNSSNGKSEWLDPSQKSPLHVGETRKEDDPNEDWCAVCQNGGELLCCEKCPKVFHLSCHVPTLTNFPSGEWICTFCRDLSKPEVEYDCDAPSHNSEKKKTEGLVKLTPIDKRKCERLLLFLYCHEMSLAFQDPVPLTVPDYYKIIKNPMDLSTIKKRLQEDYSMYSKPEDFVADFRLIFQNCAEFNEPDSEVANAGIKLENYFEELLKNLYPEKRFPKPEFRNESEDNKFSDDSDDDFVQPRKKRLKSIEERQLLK
# Tyrosine-protein kinase ABL1 (Homo sapiens), sequence (P00519 whole entry): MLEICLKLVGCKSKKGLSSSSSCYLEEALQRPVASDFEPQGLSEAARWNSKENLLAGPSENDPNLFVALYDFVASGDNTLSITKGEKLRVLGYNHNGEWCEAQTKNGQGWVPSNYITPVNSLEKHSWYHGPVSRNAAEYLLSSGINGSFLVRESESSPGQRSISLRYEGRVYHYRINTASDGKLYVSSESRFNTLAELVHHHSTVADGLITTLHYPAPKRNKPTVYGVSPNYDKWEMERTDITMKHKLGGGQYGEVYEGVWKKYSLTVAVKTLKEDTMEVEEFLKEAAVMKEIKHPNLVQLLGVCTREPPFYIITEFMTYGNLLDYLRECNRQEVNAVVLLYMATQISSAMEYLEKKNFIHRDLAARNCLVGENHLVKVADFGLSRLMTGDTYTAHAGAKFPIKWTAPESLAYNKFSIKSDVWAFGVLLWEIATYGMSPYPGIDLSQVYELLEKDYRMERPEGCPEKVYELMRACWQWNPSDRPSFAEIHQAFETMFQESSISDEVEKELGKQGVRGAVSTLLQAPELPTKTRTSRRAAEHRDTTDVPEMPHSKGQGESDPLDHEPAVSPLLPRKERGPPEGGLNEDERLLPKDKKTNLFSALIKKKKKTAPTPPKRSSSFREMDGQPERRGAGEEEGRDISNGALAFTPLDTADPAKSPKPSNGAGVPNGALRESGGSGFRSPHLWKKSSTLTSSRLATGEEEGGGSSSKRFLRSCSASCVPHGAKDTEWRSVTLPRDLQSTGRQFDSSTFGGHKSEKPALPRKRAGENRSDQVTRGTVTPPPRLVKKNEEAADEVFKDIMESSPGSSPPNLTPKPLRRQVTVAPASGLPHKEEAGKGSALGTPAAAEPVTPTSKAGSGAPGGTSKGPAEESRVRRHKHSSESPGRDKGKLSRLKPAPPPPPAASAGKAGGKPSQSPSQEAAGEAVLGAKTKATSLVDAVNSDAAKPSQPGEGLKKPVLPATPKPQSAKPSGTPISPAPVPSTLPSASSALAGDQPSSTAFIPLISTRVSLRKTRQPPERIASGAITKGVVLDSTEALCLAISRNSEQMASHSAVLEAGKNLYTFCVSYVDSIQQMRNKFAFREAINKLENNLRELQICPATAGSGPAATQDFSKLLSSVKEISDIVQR
# Casein kinase I isoform delta (Homo sapiens), sequence (P48730 whole entry, looked up, canonical isoform): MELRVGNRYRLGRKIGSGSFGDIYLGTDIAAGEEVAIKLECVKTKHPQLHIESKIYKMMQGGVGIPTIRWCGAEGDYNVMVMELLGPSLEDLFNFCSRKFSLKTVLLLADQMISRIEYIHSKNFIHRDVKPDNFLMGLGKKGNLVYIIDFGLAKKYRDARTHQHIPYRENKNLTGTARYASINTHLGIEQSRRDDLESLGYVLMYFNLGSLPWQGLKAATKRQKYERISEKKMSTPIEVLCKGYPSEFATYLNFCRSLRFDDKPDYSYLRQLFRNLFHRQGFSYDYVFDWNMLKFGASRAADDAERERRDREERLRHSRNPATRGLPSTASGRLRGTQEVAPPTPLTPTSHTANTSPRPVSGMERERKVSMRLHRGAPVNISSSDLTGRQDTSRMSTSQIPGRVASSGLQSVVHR
smiles,measurement,setting,value
CCCCCCNC(=O)n1cc(Cl)c(=O)n(C(=O)OCC(C)C)c1=O,ΔTm,[1],0.44 °C
same,ΔTm,[2],-0.35 °C
same,ΔTm,[3],0.16 °C
same,ΔTm,[4],-0.34 °C
same,ΔTm,[5],-0.76 °C
same,ΔTm,[6],-0.05 °C
same,ΔTm,[7],-0.58 °C
same,ΔTm,[8],0.93 °C
CCCCNc1cc(C(=O)O)cc(S(N)(=O)=O)c1Oc1ccccc1,ΔTm,[1],0.19 °C
same,ΔTm,[2],-1.86 °C
same,ΔTm,[3],-0.19 °C
same,ΔTm,[4],0.17 °C
same,ΔTm,[5],-0.41 °C
same,ΔTm,[6],0.13 °C
same,ΔTm,[7],0.14 °C
same,ΔTm,[8],0.82 °C
C[C@@H]1CN(c2nccc(Nc3ccc4c(c3)n(CCC(C)(C)O)c(=O)n4C)n2)C[C@H](C)C1(F)F,ΔTm,[1],1.46 °C
same,ΔTm,[2],-1.76 °C
same,ΔTm,[3],3.21 °C
same,ΔTm,[4],-0.23 °C
same,ΔTm,[5],-0.32 °C
same,ΔTm,[6],-7.23 °C
same,ΔTm,[7],-2.03 °C
same,ΔTm,[8],-1.14 °C
Cc1cc(C)c(-c2[nH]nc(C)c2C)cc1C(=O)N1CC(c2ccc(C#N)cc2)C1,ΔTm,[1],1.06 °C
same,ΔTm,[2],-3.66 °C
same,ΔTm,[3],-0.16 °C
same,ΔTm,[4],-0.21 °C
same,ΔTm,[5],-0.42 °C
same,ΔTm,[6],0.26 °C
same,ΔTm,[7],-2.18 °C
same,ΔTm,[8],-0.05 °C
O=[N+]([O-])c1c(Nc2cc(F)cc(Cl)c2)ccc2nonc12,ΔTm,[1],0.44 °C
same,ΔTm,[2],-2.93 °C
same,ΔTm,[3],0.03 °C
same,ΔTm,[4],-0.44 °C
same,ΔTm,[5],-0.33 °C
same,ΔTm,[6],0.07 °C
same,ΔTm,[7],-2.49 °C
same,ΔTm,[8],-0.26 °C
CCN(CC)c1ccc(C2=NNC(=O)C[C@H]2C)cc1[N+](=O)[O-],ΔTm,[1],0.04 °C
same,ΔTm,[2],0.2 °C
same,ΔTm,[3],-0.04 °C
same,ΔTm,[4],0.06 °C
same,ΔTm,[5],0.13 °C
same,ΔTm,[6],-0.11 °C
same,ΔTm,[7],-0.2 °C
same,ΔTm,[8],-0.15 °C
Cn1ncnc1[C@H]1C2=c3c(cc(F)cc3=N[C@@H]1c1ccc(F)cc1)C(=O)NN2,ΔTm,[1],0.89 °C
same,ΔTm,[2],0.71 °C
same,ΔTm,[3],0.22 °C
same,ΔTm,[4],-0.5 °C
same,ΔTm,[5],0.19 °C
same,ΔTm,[6],0.14 °C
same,ΔTm,[7],-1.59 °C
same,ΔTm,[8],0.57 °C
O=C1COc2c(cccc2[C@@H](O)CNCCN(C(=O)CCNCCc2ccc(Cl)c(Cl)c2)C2CCCCC2)N1,ΔTm,[1],0.38 °C
same,ΔTm,[2],-1.19 °C
same,ΔTm,[3],0.73 °C
same,ΔTm,[4],0.16 °C
same,ΔTm,[5],0.42 °C
same,ΔTm,[6],0.56 °C
same,ΔTm,[7],-1.62 °C
same,ΔTm,[8],1.39 °C
CCOc1ccc2nc(-c3cccc(OCC(=O)NC(C)C)c3)nc(Nc3ccc(-c4cn[nH]c4)cc3)c2c1,ΔTm,[1],0.09 °C
same,ΔTm,[2],-0.68 °C
same,ΔTm,[3],0.3 °C
same,ΔTm,[4],-1.4 °C
same,ΔTm,[5],-0.35 °C
same,ΔTm,[6],-2.16 °C
same,ΔTm,[7],0 °C
same,ΔTm,[8],0 °C
